# According to PubChem BioAssay AID1159580 (chemical genetic matrix, 2015):
# Values joined by “and” are separate entries in the source; they are usually repeats but may differ in a detail not shown here. Equal entries are not always repeated. The whole screen tested about 5,500 compounds, of which about 2,000 (36%) were called active. Roughly 18% stayed inconclusive and do not appear here. The list shows a part of the results. Unmarked numbers belong to inactive results. No stated cut-off is given here; in the data, active means normalized growth mostly below about 0.91 (no sharp cut-off); inconclusive means no clear call, values can overlap the other calls; inactive means mostly above about 0.92.
# Test: chemical genetic growth profiling, strain panel (AID 1159580);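 further: tested at 20 µM; growth read once vehicle control cultures reached saturation at 30 °C; 1 = growth at the plate median or of vehicle wells; lower values mean less growth of the strain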
# Details: S. cerevisiae deletion strains, growth OD
structure (smiles),measurement,setting,value
CC(C)OC(=O)C(C)(C)Oc1ccc(C(=O)c2ccc(Cl)cc2)cc1,normalized growth,"locus YAL013W, strain DEP1, active compounds read low",1.01
same,normalized growth,"locus YAL021C, strain ccr4, active compounds read low",1
same,normalized growth,"locus YAL026C, strain drs2, active compounds read low",0.976
same,normalized growth,"locus YAL030W, strain snc1, active compounds read low",0.971
same,normalized growth,"locus YAL040C, strain CLN3, active compounds read low",1.08
same,normalized growth,"locus YBL061C, strain skt5, active compounds read low",0.966
same,normalized growth,"locus YBR009C, strain hhf1, active compounds read low",0.949
same,normalized growth,"locus YBR021W, strain FUR4, active compounds read low",0.976
same,normalized growth,"locus YBR023C, strain chs3, active compounds read low",0.97
same,normalized growth,"locus YBR171W, strain sec66, active compounds read low",0.965
same,normalized growth,"locus YBR229C, strain ROT2, active compounds read low",1
same,normalized growth,"locus YBR231C, strain swc5, active compounds read low",0.969
same,normalized growth,"locus YBR279W, strain paf1, active compounds read low",0.973
same,normalized growth,"locus YCL011C, strain gbp2, active compounds read low",0.954
same,normalized growth,"locus YCL016C, strain dcc1, active compounds read low",0.975
same,normalized growth,"locus YCL029C, strain bik1, active compounds read low",1.01
same,normalized growth,"locus YCL061C, strain MRC1 (second series), active compounds read low",0.982
same,normalized growth,"locus YCL061C, strain MRC1, active compounds read low",0.981
same,normalized growth,"locus YCL069W, strain vba3, active compounds read low",0.978
same,normalized growth,"locus YCR088W, strain abp1, active compounds read low",0.977
same,normalized growth,"locus YDL005C, strain med2, active compounds read low",0.961
same,normalized growth,"locus YDL035C, strain GPR1, active compounds read low",0.942
same,normalized growth,"locus YDL040C, strain nat1, active compounds read low",0.966
same,normalized growth,"locus YDL074C, strain BRE1, active compounds read low",0.931
same,normalized growth,"locus YDL101C, strain DUN1, active compounds read low",1.01
same,normalized growth,"locus YDL134C, strain PPH21, active compounds read low",0.995
same,normalized growth,"locus YDL185W, strain tfp1, active compounds read low",0.995
same,normalized growth,"locus YDL192W, strain arf1, active compounds read low",0.987
same,normalized growth,"locus YDR001C, strain nth1, active compounds read low",0.971
same,normalized growth,"locus YDR069C, strain doa4, active compounds read low",0.975
same,normalized growth,"locus YDR101C, strain arx1, active compounds read low",0.987
same,normalized growth,"locus YDR137W, strain rgp1, active compounds read low",0.943
same,normalized growth,"locus YDR150W, strain NUM1, active compounds read low",1.01
same,normalized growth,"locus YDR159W, strain sac3, active compounds read low",0.982
same,normalized growth,"locus YDR162C, strain NBP2, active compounds read low",0.671 (active)
same,normalized growth,"locus YDR195W, strain ref2",0.982
same,normalized growth,"locus YDR297W, strain sur2, active compounds read low",0.976
same,normalized growth,"locus YDR318W, strain mcm21, active compounds read low",0.969
same,normalized growth,"locus YDR334W, strain swr1, active compounds read low",0.976
same,normalized growth,"locus YDR335W, strain msn5, active compounds read low",0.977
same,normalized growth,"locus YDR363W, strain ESC2, active compounds read low",0.969
same,normalized growth,"locus YDR388W, active compounds read low",0.983
same,normalized growth,"locus YDR392W, strain spt3, active compounds read low",0.923
same,normalized growth,"locus YDR502C, strain sam2, active compounds read low",0.979
same,normalized growth,"locus YEL003W, strain gim4, active compounds read low",0.979
same,normalized growth,"locus YEL037C, strain rad23, active compounds read low",1.01
same,normalized growth,"locus YEL061C, strain CIN8 (second series), active compounds read low",0.963
same,normalized growth,"locus YEL061C, strain CIN8, active compounds read low",1.01
same,normalized growth,"locus YER002W, strain NOP16, active compounds read low",1
same,normalized growth,"locus YER015W, strain faa2, active compounds read low",0.967
same,normalized growth,"locus YER016W, strain bim1, active compounds read low",0.978
same,normalized growth,"locus YER110C, active compounds read low",0.998
same,normalized growth,"locus YER111C, strain swi4, active compounds read low",0.961
same,normalized growth,"locus YER155C, strain BEM2 (second series), active compounds read low",0.977
same,normalized growth,"locus YER155C, strain BEM2, active compounds read low",1
same,normalized growth,"locus YER167W, strain BCK2, active compounds read low",0.987
same,normalized growth,"locus YFR010W, strain ubp6, active compounds read low",0.964
same,normalized growth,"locus YGL078C, strain dbp3, active compounds read low",0.991
same,normalized growth,"locus YGL086W, strain mad1, active compounds read low",0.979
same,normalized growth,"locus YGL167C, strain pmr1, active compounds read low",0.957
same,normalized growth,"locus YGL173C, strain kem1, active compounds read low",0.977
same,normalized growth,"locus YGL227W, strain vid30, active compounds read low",0.967
same,normalized growth,"locus YGL240W, strain doc1, active compounds read low",0.991
same,normalized growth,"locus YGL248W, strain PDE1, active compounds read low",0.969
same,normalized growth,"locus YGL253W, strain hxk2, active compounds read low",0.972
same,normalized growth,"locus YGR078C, strain PAC10, active compounds read low",0.944 and 0.983
same,normalized growth,"locus YGR135W, strain pre9, active compounds read low",0.987
same,normalized growth,"locus YGR229C, strain SMI1, active compounds read low",0.763 (active)
same,normalized growth,"locus YGR252W, strain gcn5, active compounds read low",0.995
same,normalized growth,"locus YHR013C, strain ard1, active compounds read low",0.963
same,normalized growth,"locus YHR027C, strain rpn1, active compounds read low",0.986
same,normalized growth,"locus YHR030C, strain SLT2, active compounds read low",0.989 and 0.966
same,normalized growth,"locus YHR079C, strain IRE1 (second series), active compounds read low",0.987
same,normalized growth,"locus YHR079C, strain IRE1, active compounds read low",0.952
same,normalized growth,"locus YHR094C, strain hxt1, active compounds read low",0.977
same,normalized growth,"locus YHR129C, strain ARP1, active compounds read low",1
same,normalized growth,"locus YHR142W, strain chs7, active compounds read low",0.966
same,normalized growth,"locus YHR200W, strain rpn10, active compounds read low",0.995
same,normalized growth,"locus YIL066C, strain RNR3, active compounds read low",0.971
same,normalized growth,"locus YIL073C, strain SPO22, active compounds read low",0.741
same,normalized growth,"locus YIL125W, strain kgd1, active compounds read low",0.991
same,normalized growth,"locus YIR030C, strain dcg1, active compounds read low",0.983
same,normalized growth,"locus YJL092W, strain hpr5, active compounds read low",0.975
same,normalized growth,"locus YJL095W, strain BCK1 (second series), active compounds read low",0.981
same,normalized growth,"locus YJL095W, strain BCK1, active compounds read low",0.971 and 0.954
same,normalized growth,"locus YJL115W, strain asf1, active compounds read low",0.972
same,normalized growth,"locus YJL129C, strain trk1, active compounds read low",0.893
same,normalized growth,"locus YJL134W, strain LCB3, active compounds read low",1
same,normalized growth,"locus YJL154C, strain vps35, active compounds read low",0.973
same,normalized growth,"locus YJL164C, strain tpk1, active compounds read low",0.964
same,normalized growth,"locus YJL166W, strain qcr8, active compounds read low",0.955
same,normalized growth,"locus YJL168C, strain set2, active compounds read low",0.983
same,normalized growth,"locus YJL187C, strain SWE1 (second series), active compounds read low",1
same,normalized growth,"locus YJL187C, strain SWE1, active compounds read low",0.97
same,normalized growth,"locus YJR043C, strain POL32, active compounds read low",1.01
same,normalized growth,"locus YJR066W, strain TOR1, active compounds read low",0.873
